The record followed here is PubChem BioAssay AID651956 (Broad Institute, 2012).

Measured potencies and affinities stand elsewhere. Inconclusive results are not listed. Active and inactive are the calls of the source.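 Rule for the calls: active = in every test run, a fitted half-maximal concentration for signal decrease at or below twice the highest tested concentration; inconclusive = runs disagree, flat 30 to 70% decrease, or poor fit; inactive = the rest.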

A short description of the assay: miR-122 activators in hepatoma reporter cells, dose response, cell-based, Huh7 psiCHECK-miR122, Renilla luciferase, cherry-picked (AID 651956).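 Note: Renilla luciferase from a miR-122 sensor reporter so lower signal means miR-122 activation.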

Take `CNC(=O)C[C@@H]1CC[C@@H]2[C@H](COc3ccc(NC(=O)NC(C)C)cc3C(=O)N2C)O1`: the outcome was inactive.

As for `O=C(COC(=O)c1ccccc1)Nc1cc(Cl)ccc1Oc1ccccc1`, the result was inactive. To `CC(=O)Nc1ccc2c(c1)C(=O)N(C)[C@@H]1CC[C@@H](CC(=O)NCc3ccc(Cl)cc3)O[C@H]1CO2` belongs “inactive”; to `CC(=O)N1[C@H](CN(C(=O)c2ccc(F)cc2)C(C)C)[C@@H](c2ccccc2)[C@@H]1CO`, “inactive”. Take `COC(=O)c1nn(-c2ccccc2)c(Sc2ccc(Cl)cc2)c1/C=N/O`: the result was inactive.

Consider `CCC(=O)N1[C@@H](CO)[C@H](c2ccccc2)[C@@H]1CN(C(C)C)S(C)(=O)=O`, for which the outcome was inactive. The entry for `O=C(NC[C@@H]1[C@H](c2ccccc2)[C@@H](CO)N1Cc1cccnc1)c1ccccn1` is “inactive”; for `C/C(=N\Nc1cc(N2CCCCC2)nc(C)n1)c1ccc(Br)cc1` it is “inactive”; for `Cn1c(-c2ccc(N)cc2)nc2ccccc21` it is “inactive”. `CN1C(=O)c2cc(NC(=O)Cc3ccccc3)ccc2OC[C@H]2O[C@@H](CC(=O)NCc3ccc(Cl)cc3)CC[C@@H]21`: the call was inactive.

For `CN1C(=O)c2cc(NS(=O)(=O)c3cccc(F)c3)ccc2OC[C@@H]2O[C@@H](CC(=O)NCCN3CCCCC3)CC[C@H]21`, the call was inactive. As for `COc1cc(-c2nnc(-c3ccco3)o2)ccc1OCc1ccccc1`, the outcome was inactive. The entry for `CNC(=O)c1nc(C)n(-c2cc(Cl)cc(Cl)c2)n1` is “inactive”; for `CN(C)CCCNC(=O)C[C@@H]1CC[C@H]2[C@H](COc3ccc(NC(=O)c4cccc(F)c4)cc3C(=O)N2C)O1` it is “inactive”.
